# Unmarked numbers belong to inactive results. Results filed as inconclusive are left out. Entries that show only a call come without a potency. Activity calls are given as the source filed them. Unless noted, the call rests on the fitted dose curve; in most records, active means well fitted curve in the direction sought with a large enough effect in the repeat runs; inconclusive means weak or mixed curves; inactive means no such curve, though single readings can be large; an effect the other way counts as inactive or inconclusive.
# Legend:
# [1] = qHTS assay to identify small molecule antagonists of the estrogen receptor beta (ER-beta) signaling pathway - cell viability counter screen (AID 1259382);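 further: HEK293T cells carrying ER-beta-UAS-bla reporter stimulated with estradiol; series mostly up to about 92 µM; nearly all actives have a fitted effect of over 55% in size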
# Outline: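 Cytotoxicity counter screen multiplexed with the beta-lactamase antagonist assay: GripTite HEK293T ER-beta-bla cells were treated 16 hr with test chemicals in the presence of 1nM 17-beta-estradiol, and viability was measured by CellTiter-Glo.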
# [2] = target: Estrogen receptor (Homo sapiens) (UniProt P03372); assay: qHTS assay to identify small molecule agonists of the estrogen receptor alpha (ER-alpha) signaling pathway in the presence of an antagonist (AID 1259383; calls by dose curve; further: top concentration of the series differs between compounds; nearly all actives have a fitted effect of over 15% in size)
# Sequence of Estrogen receptor (Homo sapiens) (P03372 whole entry, looked up): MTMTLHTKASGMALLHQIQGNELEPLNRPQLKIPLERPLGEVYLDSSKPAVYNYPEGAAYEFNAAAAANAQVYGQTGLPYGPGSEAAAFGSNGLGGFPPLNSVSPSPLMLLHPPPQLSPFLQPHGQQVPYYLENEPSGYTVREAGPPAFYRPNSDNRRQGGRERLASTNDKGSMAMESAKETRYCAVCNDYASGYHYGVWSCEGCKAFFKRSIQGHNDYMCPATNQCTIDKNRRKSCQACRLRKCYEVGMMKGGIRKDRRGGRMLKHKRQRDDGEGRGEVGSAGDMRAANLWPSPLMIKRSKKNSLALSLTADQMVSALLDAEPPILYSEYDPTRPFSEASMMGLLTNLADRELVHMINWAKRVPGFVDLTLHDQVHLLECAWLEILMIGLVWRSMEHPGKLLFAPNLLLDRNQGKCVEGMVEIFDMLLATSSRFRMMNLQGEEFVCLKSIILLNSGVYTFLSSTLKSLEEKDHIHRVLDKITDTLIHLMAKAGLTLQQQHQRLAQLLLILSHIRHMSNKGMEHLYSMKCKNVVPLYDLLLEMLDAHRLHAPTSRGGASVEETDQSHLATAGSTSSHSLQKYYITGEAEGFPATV
# Outline: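 Agonist-mode confirmation in the presence of the ER antagonist ICI-182,780 at 10.0nM final. Breast-derived VM7Luc4E2 reporter cells were exposed to compounds for 22hr, and ERE-driven luciferase was quantified by luminescence.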
# [3] = qHTS assay to identify small molecule agonists or antagonists of the thyroid stimulating hormone receptor (TSHR) signaling pathway - wild type cell line counter screen (AID 1259384; calls by dose curve)
# Outline: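 Wild-type HEK293 cells were plated 18 h at 37 C/5% CO2, pin-dosed with compound plus Ro20-1724 medium, held 30 min at room temperature, then given cAMP-d2 and anti-cAMP-cryptate; fluorescence was read after 1 h. Fifteen concentrations, triplicate.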
# [4] = target: Thyrotropin receptor (Homo sapiens) (UniProt P16473); assay: qHTS assay to identify small molecule antagonists of the thyroid stimulating hormone receptor (TSHR) signaling pathway (AID 1259385; calls by dose curve; further: nearly all actives have a fitted effect of over 20% in size)
# Sequence of Thyrotropin receptor (Homo sapiens) (P16473 whole entry, looked up): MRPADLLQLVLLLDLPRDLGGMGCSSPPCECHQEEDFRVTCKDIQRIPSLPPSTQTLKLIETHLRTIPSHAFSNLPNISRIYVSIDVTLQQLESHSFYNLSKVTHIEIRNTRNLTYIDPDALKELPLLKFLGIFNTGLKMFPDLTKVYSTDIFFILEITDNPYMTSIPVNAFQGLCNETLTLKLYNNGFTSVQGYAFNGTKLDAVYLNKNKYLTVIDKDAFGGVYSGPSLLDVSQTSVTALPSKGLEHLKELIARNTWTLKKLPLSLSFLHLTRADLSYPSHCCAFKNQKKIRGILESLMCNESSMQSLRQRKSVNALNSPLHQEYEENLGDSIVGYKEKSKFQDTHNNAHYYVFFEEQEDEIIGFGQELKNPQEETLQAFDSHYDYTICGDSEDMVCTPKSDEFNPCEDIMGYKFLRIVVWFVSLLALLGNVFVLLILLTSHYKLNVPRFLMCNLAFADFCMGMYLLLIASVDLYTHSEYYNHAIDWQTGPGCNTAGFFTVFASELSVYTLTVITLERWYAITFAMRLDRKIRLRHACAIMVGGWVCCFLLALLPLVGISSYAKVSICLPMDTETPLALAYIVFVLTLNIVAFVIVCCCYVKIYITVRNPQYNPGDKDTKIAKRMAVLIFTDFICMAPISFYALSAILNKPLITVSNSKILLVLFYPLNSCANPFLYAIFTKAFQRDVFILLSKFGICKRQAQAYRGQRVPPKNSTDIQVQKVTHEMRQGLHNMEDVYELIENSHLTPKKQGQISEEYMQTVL
# Outline: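 TSHR-HEK293 cells were plated and held 18 h at 37C/5% CO2, then given compound plus Ro20-1724 and stimulated with TSH at 1.5 ng/mL final. After 30 min at room temperature, cAMP was detected with cAMP-d2/anti-cAMP-cryptate (1 h) by fluorescence.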
# [5] = qHTS assay to identify small molecule agonists of the estrogen receptor alpha (ER-alpha) signaling pathway in the presence of an antagonist - cell viability counter screen (AID 1259386);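 further: series mostly up to about 92 µM; cells exposed to compounds for 22 h at 37 °C before the viability read; nearly all actives have a fitted effect of over 30% in size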
# Outline: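 Cytotoxicity was measured in parallel with the ERE-luciferase agonist screen, in the same wells. The cells were VM7Luc4E2, which endogenously express ER-alpha, and treatment was with compounds plus 10.0nM ICI-182,780 for 22hr.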
# [6] = target: Progesterone receptor (Homo sapiens) (UniProt P06401); assay: qHTS assay to identify small molecule agonists of the progesterone receptor (PR) signaling pathway (AID 1346784; calls by dose curve; further: nearly all actives have a fitted effect of over 30% in size; further: potency means the concentration at half of the fitted maximal effect)
# Sequence of Progesterone receptor (Homo sapiens) (P06401 whole entry, looked up): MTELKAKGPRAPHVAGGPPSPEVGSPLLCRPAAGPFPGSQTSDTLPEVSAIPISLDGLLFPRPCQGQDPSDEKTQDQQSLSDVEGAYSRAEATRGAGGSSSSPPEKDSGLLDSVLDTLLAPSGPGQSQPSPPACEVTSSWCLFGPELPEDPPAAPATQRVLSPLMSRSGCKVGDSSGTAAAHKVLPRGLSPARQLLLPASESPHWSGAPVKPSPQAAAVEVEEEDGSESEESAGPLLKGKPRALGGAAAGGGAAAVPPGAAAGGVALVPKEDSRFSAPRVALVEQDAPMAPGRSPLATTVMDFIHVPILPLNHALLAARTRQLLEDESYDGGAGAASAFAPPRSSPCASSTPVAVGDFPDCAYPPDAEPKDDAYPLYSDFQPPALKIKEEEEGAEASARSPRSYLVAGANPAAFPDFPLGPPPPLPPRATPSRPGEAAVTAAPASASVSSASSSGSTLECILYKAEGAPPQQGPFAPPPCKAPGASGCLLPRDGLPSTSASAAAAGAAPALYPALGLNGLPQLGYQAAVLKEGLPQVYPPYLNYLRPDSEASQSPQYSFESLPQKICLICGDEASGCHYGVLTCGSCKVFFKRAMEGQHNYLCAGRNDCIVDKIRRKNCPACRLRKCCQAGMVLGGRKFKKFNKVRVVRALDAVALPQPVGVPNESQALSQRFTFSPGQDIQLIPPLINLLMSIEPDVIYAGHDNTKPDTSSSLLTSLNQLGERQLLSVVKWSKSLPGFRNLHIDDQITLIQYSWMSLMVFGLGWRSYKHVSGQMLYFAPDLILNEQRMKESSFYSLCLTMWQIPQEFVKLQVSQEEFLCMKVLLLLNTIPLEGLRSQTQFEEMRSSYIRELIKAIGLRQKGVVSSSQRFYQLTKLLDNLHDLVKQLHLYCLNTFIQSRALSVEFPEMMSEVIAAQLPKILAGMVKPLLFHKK
# Outline: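 Beta-lactamase reporter read-out: after 16 hr compound treatment at 37C and a further 2 hr at room temperature with LiveBLAzer B/G FRET substrate, fluorescence was measured in PR-UAS-bla HEK 293T cells grown in 2% charcoal-stripped serum.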
# [7] = target: Progesterone receptor (Homo sapiens) (UniProt P06401); assay: qHTS assay to identify small molecule antagonists of the progesterone receptor (PR) signaling pathway (AID 1346795; active means well fitted inhibition curve with a large enough effect in the signal ratio in the repeat runs, not every such curve was filed as active; the % refers to the signal ratio)
# Outline: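 Read-out is fluorescence from the LiveBLAzer B/G FRET substrate, cleaved by a UAS-controlled beta-lactamase in PR-UAS-bla HEK293T cells after 16 hr exposure to compound plus 1 nM promegestone (final), followed by 2 hr at room temperature.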
# [8] = qHTS assay to identify small molecule antagonists of the progesterone receptor (PR) signaling pathway - cell viability counter screen (AID 1346798);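 further: HEK293T PR-UAS-bla cells stimulated with the agonist R5020; series mostly up to about 92 µM; nearly all actives have a fitted effect of over 50% in size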
# Outline: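 HEK293T PR-UAS-bla, 2% charcoal-stripped FBS; 4 hr pre-plate; cpd + R5020, 16 h 37C; LiveBLAzer read first; then CellTiter-Glo 30 min RT, luminescence.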
# [9] = qHTS assay to identify small molecule agonists of the progesterone receptor (PR) signaling pathway - cell viability counter screen (AID 1346799; calls by dose curve; further: nearly all actives have a fitted effect of over 45% in size)
# Outline: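 Luminescence from CellTiter-Glo, added after the beta-lactamase FRET read in the same wells, gave cytotoxicity in PR-UAS-bla HEK293T cells treated with compounds for 16 hr at 37C.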
# [10] = qHTS assay to identify small molecule antagonists of the TGF-beta/Smad signaling pathway - cell viability counter screen (AID 1346824); further: nearly all actives have a fitted effect of over 50% in size
# Outline: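 SBE-bla HEK 293T cells were plated overnight at 37 C, then given compounds in DMSO plus TGF-beta1 (added as 0.25 ng/mL solution) for 5 hr. After the bla read, CellTiter-Glo was added to the same wells and luminescence read after 30 min at room temperature.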
# [11] = qHTS assay to identify small molecule agonists of the TGF-beta/Smad signaling pathway - cell viability counter screen (AID 1346829); further: top concentration of the series differs between compounds; nearly all actives have a fitted effect of over 45% in size
# Outline: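 HEK 293T SBE-bla line, 5 hr compound exposure at 37 C, multiplexed CellTiter-Glo viability read by luminescence.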
# [12] = qHTS assay to identify small molecule agonists of the TGF-beta/Smad signaling pathway (AID 1346859; active means well fitted activation curve with a large enough effect in the signal ratio in the repeat runs, not every such curve was filed as active; the % refers to the signal ratio; further: series mostly up to about 77 µM)
# Outline: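 SBE-bla HEK 293T, 4,000 cells/well, plated o/n; cpd in DMSO, 5 hr, 37 C/5% CO2; B/G FRET substrate 2 hr RT; ex 405, em 460/530 nm.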
# [13] = target: Thyrotropin-releasing hormone receptor (Homo sapiens) (UniProt P34981); assay: qHTS assay to identify small molecule antagonists of the thyrotropin-releasing hormone receptor (TRHR) signaling pathway (AID 1346877; active means well fitted inhibition curve with a large enough effect in the repeat runs, not every such curve was filed as active; further: series mostly up to about 51 µM)
# Sequence of Thyrotropin-releasing hormone receptor (Homo sapiens) (P34981 whole entry, looked up): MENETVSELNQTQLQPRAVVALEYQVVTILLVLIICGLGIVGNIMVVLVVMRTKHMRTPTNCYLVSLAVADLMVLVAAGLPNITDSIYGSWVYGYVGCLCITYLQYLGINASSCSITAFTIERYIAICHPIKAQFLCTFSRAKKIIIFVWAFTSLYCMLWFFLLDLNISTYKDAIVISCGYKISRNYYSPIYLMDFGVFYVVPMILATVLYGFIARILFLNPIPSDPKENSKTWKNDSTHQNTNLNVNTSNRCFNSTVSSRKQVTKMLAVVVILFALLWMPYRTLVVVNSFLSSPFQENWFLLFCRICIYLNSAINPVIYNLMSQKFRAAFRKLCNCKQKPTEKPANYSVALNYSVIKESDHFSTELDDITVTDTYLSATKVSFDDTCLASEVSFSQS
# Outline: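 Antagonism is measured as suppression of the calcium response to 1 nM TRH in TRHR-HEK293 cells that have been dye-loaded for 2 h at 37 °C after overnight plating. Each compound is tested at 15 concentrations in triplicate.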
# [14] = target: Thyrotropin-releasing hormone receptor (Homo sapiens) (UniProt P34981); assay: qHTS assay to identify small molecule agonists of the thyrotropin-releasing hormone receptor (TRHR) signaling pathway (AID 1346891; calls by dose curve; further: series mostly up to about 58 µM)
# Outline: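 Intracellular calcium rise, read as fluorescence every second for 3 min, served as the agonist signal in dye-loaded HEK293 cells expressing TRHR; each compound ran at 15 concentrations in triplicate.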
# [15] = Human pregnane X receptor (PXR) small molecule agonists, qHTS cell viability counter screen (AID 1346977); further: nearly all actives have a fitted effect of over 50% in size
# Outline: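 PXR-Luc HepG2, 2,000 cells/well, 5% charcoal-stripped FBS; 5hr settle; cpd 24hr, 37C/5% CO2; CellTiter-Fluor at 23hr, read 1hr later (fluorescence).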
# [16] = Caspase-3/7 induction in HepG2 cells by small molecules, qHTS assay (AID 1346978); further: nearly all actives have a fitted effect of over 15% in size
# Outline: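 Wild-type HepG2 cells (2,000/well) were settled 5 h at 37 C, 5% CO2, then exposed to compounds in DMSO for 17 h. Caspase-3/7 activity was read by luminescence 30 min after adding Caspase-Glo 3/7 reagent at room temperature.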
# [17] = Caspase-3/7 induction in CHO-K1 cells by small molecules, qHTS cell viability counter screen (AID 1346979); further: nearly all actives have a fitted effect of over 35% in size
# Outline: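 Cells (CHO-K1, wild type) are plated at 1,500 per well and incubated 5hr. Test compounds in DMSO are then pinned in, followed by 16hr at 37C and 5% CO2. Viability is read by CellTiter-Fluor fluorescence after 1hr.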
# [18] = Caspase-3/7 induction in CHO-K1 cells by small molecules, qHTS assay (AID 1346980); further: nearly all actives have a fitted effect of over 15% in size
# Outline: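 Wild-type cells were seeded at 1,500 per well and settled 5 hr at 37 C, 5% CO2, then exposed to DMSO-dissolved compounds for 17 hr. Caspase-Glo 3/7 reagent was added, and luminescence was read after 30min at room temperature.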
# [19] = Caspase-3/7 induction in HepG2 cells by small molecules, qHTS cell viability counter screen (AID 1346981); further: series mostly up to about 92 µM; nearly all actives have a fitted effect of over 30% in size
# Outline: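 Cell viability is measured as a cytotoxicity counter screen alongside the Caspase-Glo 3/7 readout in identical wells. Wild-type HepG2 cells are treated with test compounds for 16 hr at 37 C before CellTiter-Fluor addition and a 1-hr incubation.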
# [20] = target: Androgen receptor (Homo sapiens) (UniProt P10275); assay: qHTS assay to identify small molecule agonists of the androgen receptor (AR) signaling pathway in the presence of an antagonist (AID 1259381; calls by dose curve; further: nearly all actives have a fitted effect of over 15% in size)
# Sequence of Androgen receptor (Homo sapiens) (P10275 whole entry, looked up): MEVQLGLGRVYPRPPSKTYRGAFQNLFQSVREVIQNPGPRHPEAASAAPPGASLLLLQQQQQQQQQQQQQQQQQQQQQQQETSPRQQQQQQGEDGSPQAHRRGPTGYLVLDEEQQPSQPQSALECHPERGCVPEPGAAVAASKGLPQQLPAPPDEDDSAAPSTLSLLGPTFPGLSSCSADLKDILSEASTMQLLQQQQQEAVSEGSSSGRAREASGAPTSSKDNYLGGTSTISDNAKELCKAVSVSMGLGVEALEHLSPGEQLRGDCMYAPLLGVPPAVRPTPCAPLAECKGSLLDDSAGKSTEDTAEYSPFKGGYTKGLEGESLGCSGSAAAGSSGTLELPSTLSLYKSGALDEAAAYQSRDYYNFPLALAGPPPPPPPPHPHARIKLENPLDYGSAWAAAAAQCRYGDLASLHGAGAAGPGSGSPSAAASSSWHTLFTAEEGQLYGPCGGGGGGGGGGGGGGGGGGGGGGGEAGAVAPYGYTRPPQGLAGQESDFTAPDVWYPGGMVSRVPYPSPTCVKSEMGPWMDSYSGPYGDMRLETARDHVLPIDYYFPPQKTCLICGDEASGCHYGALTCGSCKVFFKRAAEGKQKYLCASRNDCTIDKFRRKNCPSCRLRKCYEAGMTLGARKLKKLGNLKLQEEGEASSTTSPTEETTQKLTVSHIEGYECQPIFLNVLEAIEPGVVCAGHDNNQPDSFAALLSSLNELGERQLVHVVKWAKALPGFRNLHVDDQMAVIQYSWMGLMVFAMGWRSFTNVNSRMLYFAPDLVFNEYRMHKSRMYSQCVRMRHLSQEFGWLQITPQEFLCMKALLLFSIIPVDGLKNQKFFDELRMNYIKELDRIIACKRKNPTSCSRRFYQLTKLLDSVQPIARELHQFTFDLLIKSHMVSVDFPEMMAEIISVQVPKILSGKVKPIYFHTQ
# Outline: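 Agonist-mode confirmation screen: human MDA-kb2 cells stably expressing luciferase under an MMTV promoter bearing AR and GR response elements, co-treated with 3.0uM nilutamide (final). Luminescence measured after 16hr compound incubation.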
compound,measurement,setting,value
CCC1COC(=O)O1 (centres undefined),outcome,[1],inactive
same,outcome,[2],inactive
same,outcome,[3],inactive
same,outcome,[4],inactive
same,Potency,[5],inactive
same,Potency,[6],inactive
same,Potency,[7],inactive
same,Potency,[8],inactive
same,Potency,[9],inactive
same,outcome,[10],inactive
same,outcome,[11],inactive
same,outcome,[12],inactive
same,outcome,[13],inactive
same,outcome,[14],inactive
same,Potency,[15],inactive
same,outcome,[16],inactive
same,Potency,[17],inactive
same,outcome,[18],inactive
same,Potency,[19],inactive
C=CCOCC(CO)(COCC=C)COCC=C,outcome,[1],inactive
same,outcome,[2],inactive
same,outcome,[3],inactive
same,outcome,[4],inactive
same,Potency,[5],inactive
same,Potency,[6],inactive
same,Potency,[7],inactive
same,Potency,[8],inactive
same,Potency,[9],inactive
same,outcome,[10],inactive
same,outcome,[11],inactive
same,outcome,[12],inactive
same,outcome,[13],inactive
same,outcome,[14],inactive
same,Potency,[15],inactive
same,outcome,[16],inactive
same,Potency,[17],inactive
same,outcome,[18],inactive
same,Potency,[19],inactive
CCCOC(=O)CCCCC(=O)OCCC,outcome,[1],inactive
same,outcome,[2],inactive
same,outcome,[3],inactive
same,outcome,[4],inactive
same,Potency,[5],inactive
same,Potency,[6],inactive
same,Potency,[7],inactive
same,Potency,[8],inactive
same,Potency,[9],inactive
same,outcome,[10],inactive
same,outcome,[11],inactive
same,outcome,[12],inactive
same,outcome,[13],inactive
same,outcome,[14],inactive
same,Potency,[15],inactive
same,outcome,[16],inactive
same,Potency,[17],inactive
same,outcome,[18],inactive
CCOC(=O)C(C)(C)C,outcome,[1],inactive
same,outcome,[2],inactive
same,outcome,[3],inactive
same,outcome,[4],inactive
same,Potency,[5],inactive
same,Potency,[6],12.3 µM (active)
same,Potency,[7],inactive
same,Potency,[8],inactive
same,Potency,[9],inactive
same,outcome,[10],inactive
same,outcome,[11],inactive
same,outcome,[12],inactive
same,Potency,[15],inactive
same,outcome,[16],inactive
same,Potency,[17],inactive
same,outcome,[18],inactive
same,Potency,[19],inactive
NC(=O)NNC(N)=O,outcome,[1],inactive
same,outcome,[2],inactive
same,outcome,[3],inactive
same,outcome,[4],inactive
same,Potency,[5],inactive
same,Potency,[6],inactive
same,Potency,[7],inactive
same,Potency,[9],inactive
same,outcome,[10],inactive
same,outcome,[11],inactive
same,outcome,[12],inactive
same,outcome,[13],inactive
same,outcome,[14],inactive
same,Potency,[15],inactive
same,outcome,[16],inactive
same,Potency,[17],inactive
same,outcome,[18],inactive
same,Potency,[19],inactive
CCC(O)C(C)(C)C (centres undefined),outcome,[1],inactive
same,outcome,[2],inactive
same,outcome,[3],inactive
same,outcome,[4],inactive
same,Potency,[5],inactive
same,Potency,[6],inactive
same,Potency,[7],inactive
same,Potency,[8],inactive
same,Potency,[9],inactive
same,outcome,[10],inactive
same,outcome,[11],inactive
same,outcome,[12],inactive
same,outcome,[13],inactive
same,outcome,[14],inactive
same,Potency,[15],inactive
same,outcome,[16],inactive
same,Potency,[17],inactive
same,outcome,[18],inactive
same,Potency,[19],inactive
CCCCCCCCCCCCCCCCI,activation,[20],0.857% [at 19 µM]
same,cAMP activity change,[3],5% [at 18.9 µM]
same,"activity change, negative = inhibition",[4],-4.61% [at 19 µM]
same,"activity change, negative = cytotoxicity",[5],-3.61% [at 19 µM]
same,activation,[6],0.0661% [at 19 µM]
same,"activity change, negative = inhibition",[7],-3.13% [at 18.9 µM]
same,"activity change, negative = cytotoxicity",[8],17.5% [at 18.9 µM]
same,"activity change, negative = cytotoxicity",[9],-9.05% [at 19 µM]
same,"viability change, negative = cytotoxic",[10],-2.44% [at 15.8 µM]
same,"activity change, negative = cytotoxicity",[11],0.0425% [at 15.8 µM]
same,activation,[12],1.65% [at 15.8 µM]
same,"activity change, negative = cytotoxicity",[15],1.52% [at 19 µM]
same,caspase activation,[16],0.99% [at 19 µM]
same,"activity change, negative = cytotoxicity",[17],4.85% [at 19 µM]
same,caspase-3/7 activation,[18],-0.405% [at 19 µM]
same,"activity change, negative = cytotoxicity",[19],7.09% [at 19 µM]
CCCCC(CC)COC(=O)c1ccccc1 (centres undefined),outcome,[1],inactive
same,outcome,[2],inactive
same,outcome,[3],inactive
same,outcome,[4],inactive
same,Potency,[5],inactive
same,Potency,[6],inactive
same,Potency,[7],inactive
same,Potency,[8],inactive
same,outcome,[10],inactive
same,outcome,[11],inactive
same,outcome,[12],inactive
same,outcome,[13],inactive
same,outcome,[14],inactive
same,Potency,[15],inactive
same,outcome,[16],inactive
same,Potency,[17],inactive
same,outcome,[18],inactive
same,Potency,[19],inactive

# — PubChem BioAssay (Tox21)
